Compound activity (PubChem BioAssay)
12-LOX inh – inhibitors of human 12S-lipoxygenase ALOX12 | Potency, µM (highest dose often 108 µM), for the others: at the top dose activity change, negative = inhibition, actives largely listed as inhibitors | actives 1.1% (n = 580,000) | P18054 | purified 12hLO, xylenol orange hydroperoxide absorbance
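Hydroperoxide product was detected by ferrous iron/xylenol orange as the 573 to 405 nm absorbance ratio. Arachidonic acid at 40 uM (final) was turned over for 30 min at room temperature by 150 nM human 12hLO, pH 7.0 Hepes buffer, after 15 min compound preincubation.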
ELG1 repair inh – inhibitors of ELG1-dependent DNA repair in HEK293T cells. actives 2.3% (n = 330,000). Potency, µM (titrated, usually from 46.1 µM), inactives show at the top dose activity change, negative = inhibition, hits mostly inhibitors. HEK293T ELG1-luciferase reporter, luminescence, 16 h; DNA damage induced by 5-fluorouridine; further: nearly all actives have a fitted effect of over 55% in size
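DMSO vehicle served as the neutral condition. Each well held 2,000 cells given 5-fluorouridine plus compound; after 16 hr at 37 °C/5% CO2, ONE-Glo was added and luciferase measured 30 min later.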
RORgamma inh – inhibitors of mouse ROR gamma transcriptional activity. actives 5.4% (n = 310,000). Drosophila S2 Gal4-RORgamma UAS-luciferase reporter, 20 h. Potency, µM (series often up to 53.6 µM), inactives show at the highest dose activity change, negative = inhibition, hits mostly inhibitors. AID 2551; further: nearly all actives have a fitted effect of over 60% in size
Target sequence (P51450 whole entry, looked up, the tested form may be a part): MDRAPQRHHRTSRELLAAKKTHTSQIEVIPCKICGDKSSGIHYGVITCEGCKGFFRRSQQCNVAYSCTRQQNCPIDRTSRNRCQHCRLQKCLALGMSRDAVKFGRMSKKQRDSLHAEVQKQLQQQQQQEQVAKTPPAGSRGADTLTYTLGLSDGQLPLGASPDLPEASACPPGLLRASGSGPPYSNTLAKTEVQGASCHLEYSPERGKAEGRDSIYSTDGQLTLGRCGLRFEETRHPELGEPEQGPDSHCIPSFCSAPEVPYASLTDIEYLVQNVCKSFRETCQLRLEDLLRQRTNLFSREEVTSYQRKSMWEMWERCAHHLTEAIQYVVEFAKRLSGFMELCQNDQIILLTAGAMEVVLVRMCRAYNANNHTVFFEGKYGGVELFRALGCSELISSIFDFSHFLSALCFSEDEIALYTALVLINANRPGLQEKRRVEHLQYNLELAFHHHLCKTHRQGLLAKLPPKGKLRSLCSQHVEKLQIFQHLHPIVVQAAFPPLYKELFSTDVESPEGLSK
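Compounds are pin-transferred onto Drosophila Schneider cells expressing a copper-inducible Gal4–ROR gamma transactivation domain fusion. After 1 hr, copper sulfate is added to 700 uM final; luciferase is read 20 hr later.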
TDP1 cell CPT – growth inhibition of DT40 Tdp1-/-;hTDP1 cells with camptothecin (screen for TDP1 inhibitors); Potency, µM (series often up to 46.2 µM), for inactives: top-dose activity change, negative = growth inhibition, hits mostly inhibitors; actives 12% (n = 420,000); chicken DT40 Tdp1-/-;hTDP1 cells + 20 nM CPT, ATP luminescence, 48 h; further: nearly all actives have a fitted effect of over 55% in size
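Cell growth measured by CellTiter-Glo luminescence after a minimum 48 h, 37 C compound exposure with 20 nM CPT in Tdp1-knockout DT40 cells stably expressing hTDP1, seeded 400/well; qHTS titration format.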
DT40 TDP1 no CPT – qHTS for Inhibitors of human tyrosyl-DNA phosphodiesterase 1 (TDP1): qHTS in cells in absence of CPT; Potency, µM (top dose mostly 46.2 µM), inactives show at the top dose activity change, negative = growth inhibition, usual class: inhibitors; DT40 Tdp1-/- hTDP1 cells, no CPT, ATP luminescence, 48 h; actives 15% (n = 420,000); further: nearly all actives have a fitted effect of over 55% in size
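Seeded 400 DT40-hTDP1 cells/well (vehicle DMSO, no 20 nM CPT); pinned compounds; ≥48 hr at 37 °C; CellTiter-Glo luminescence as viability measure.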
VP16 counter – inhibits Gal4-VP16 luciferase reporter, ROR gamma counter-screen; Drosophila S2 Gal4-VP16 UAS-luciferase, luminescence, 20 h; Potency, µM (doses to about 53.6 µM), inactives show top-dose activity, negative = inhibition, hits mostly inhibitors; actives 3.5% (n = 310,000); AID 2546;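 further: Gal4-VP16 expression switched on by copper sulfate through the metallothionein promoter; nearly all actives have a fitted effect of over 50% in size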
The depositor's hits bear a star; ? = inconclusive; . = no result given; [ ] = dose if it differs, or a comment. An excerpt weighted towards active compounds, which were near 15% of everything screened. The call rests on the fitted dose curve; in most records, active means well fitted curve in the direction sought with a large enough effect; inconclusive means small, poorly fitted or top-dose-only effect, or another doubt; inactive means no such curve, though single readings can be large; an effect the other way counts as inactive or inconclusive. On the % scale 0 is the no-effect control and ±100 the full control effect; potency means the concentration at half of the fitted maximal effect.

SMILES	12-LOX inh	ELG1 repair inh	RORgamma inh	TDP1 cell CPT	DT40 TDP1 no CPT	VP16 counter
O=C(NC(=S)NCCN1CCOCC1)c1ccc(F)cc1	5.4%	19.4%	-36.1%	-13.2%	-19.3%	18.3%
COc1c(O)cc2c(c1O)C(=O)CC(c1ccccc1)O2 (centres undefined)	.	?	0.1%	.	.	-0.1%
Cc1cc(C)n(-c2cc(N3CCN(S(=O)(=O)c4ccc(C)c(C)c4)CC3)ccc2[N+](=O)[O-])n1	0.0%	?	11.2%	20.6µM*	?	3.1%
Cc1ccc2c(=O)cc(CSc3ncn[nH]3)[nH]c2c1C	-7.7%	.	.	?	?	.
CN(Cc1ccc(Cl)cc1)C(c1cc2ccccc2o1)c1nnnn1C(C)(C)C (centres undefined)	-13.8%	.	.	?	?	.
O=C(c1ccc(C(F)(F)F)cc1)N1CCN(C2CC2)CC1	14.3%	.	.	.	.	.
COc1ccc(/C(C#N)=C/c2ccc(-c3cccc(C(F)(F)F)c3)o2)cc1OC	-7.2%	.	.	.	.	.
Cc1ccc(S(=O)(=O)Oc2cccc([N+](=O)[O-])c2)cc1	2.7%	.	.	10.3µM*	?	.
Cc1cc(NC(=O)[C@@H]2CCCN2S(=O)(=O)c2ccccc2)no1	-11.6%	.	.	.	.	.
COc1ccc(N2CCN(c3nc(Cl)nc(Nc4ccc(F)cc4)n3)CC2)cc1	-2.0%	?	?	18.4µM*	18.4µM*	-11.9%
Cc1nn(Cc2ccc(Cl)cc2)c(C)c1NC(=O)c1cc(C(C)C)on1	12.6%	?	39.5%	20.6µM*	14.6µM*	?
Cc1cccc(N2C(=O)C(Cc3ccccc3)NC2=S)c1 (centres undefined)	-1.2%	3.8%	?	-3.6%	-10.2%	?
Cc1nc2ncnn2c(N2CCCC2)c1Cc1ccccc1	2.7%	.	.	.	.	.
COc1ccc([S+](=O)([O-])N2CCC(N3CCOCC3=O)CC2)cc1	5.4%[6.33 µM]	.	.	.	.	.
C=CCNc1nc(-c2ccc3c(c2)OCCO3)cs1	?	.	.	1.7%	3.8%	.
COC(=O)CNC(=O)N1CCC(OC2CCN(Cc3ccccc3)CC2)CC1	6.1%	.	.	.	.	.
O=C(Cc1ccccc1)Nc1cccc(-c2nnc(-c3ccco3)o2)c1	56.8%	?	26.9%	?	14.6µM*	-8.5%
O=C(COC(=O)c1ccc(S(=O)(=O)N2CCCC2)cc1)Nc1ccc(N2CCOCC2)cc1	?	8.1%	-3.2%	18.4µM*	?	0.7%
COc1ccccc1-n1c(SCC(=O)N2CCc3ccccc32)nc2c(c1=O)SCC2	7.1%	?	?	9.2µM*	7.31µM*	15.3%
COc1ccc(CNCCCSc2ncccn2)cc1OC	-11.6%	2.5%	-18.2%	1.2%	-17.8%	0.0%
CC(C)(C)c1ccc(S(=O)(=O)NCC(=O)Nc2ccc(-c3nc4ccccc4s3)cc2)cc1	0.0%	?	-0.1%	-3.4%	-25.7%	?
Cc1ccc(CN2C(=O)C(Cc3ccccc3)Nc3ncnc(N4CCN(c5ccccc5)CC4)c32)cc1 (centres undefined)	-12.1%	-14.0%	.	?	?	.
Cc1cccc(C)c1NC(=O)CN1C(=O)c2ccccc2Sc2ncccc21	-24.0%	.	.	?	-28.7%	.
COc1cccc(N2CCN(C(=O)C3CCN(S(=O)(=O)c4cccs4)CC3)CC2)c1	-7.5%	-7.1%	15.1%	?	13µM*	1.7%
O=C(NNC(=S)NCc1ccccc1)c1cccnc1	103.4%	-15.7%	-21.0%	6.8%	13.4%	-5.4%
SMILES	12-LOX inh	ELG1 repair inh	RORgamma inh	TDP1 cell CPT	DT40 TDP1 no CPT	VP16 counter
COCCN(C)Cc1cn(-c2ccc(F)cc2F)nc1-c1ccccc1C	-10.5%	?	6.31µM*	-24.2%	?	?
CCCCn1c(=N)n(CC(O)COc2cccc(C)c2)c2ccccc21 (centres undefined)	-12.7%	?	-20.4%	11.6µM*	13µM*	?
O=C(Nc1ccc(Cl)c(Cl)c1)Nc1nnc(-c2ccncc2)s1	-14.1%	?	33.8%[10 µM]	3.26µM*	3.66µM*	-15.1%
CNC(=O)N1CCCC1c1nc(C2CN(C(=O)c3cnccn3)C2)no1 (centres undefined)	35.7%	.	.	.	.	.
CCOC(=O)CNC(=S)N(Cc1ccccc1F)C1CCCCC1	-2.1%	?	11.2µM*	-10.8%	-25.9%	-6.0%
NCCCNc1nc(N)c([N+](=O)[O-])c(NC2CCCCC2)n1	-18.8%	?	-38.6%	4.11µM*	3.66µM*	?
Cc1ccc(C(=O)OC/C(O)=C(\C#N)c2nc3ccccc3[nH]2)cc1S(=O)(=O)N1CCOCC1	4.3%	?	?	5.8µM*	7.31µM*	?
CCN(CC)C(=O)CSc1nc2ccccc2c(=O)n1-c1cccc(OC)c1	0.0%	-16.1%	-9.7%	?	14.6µM*	4.2%
COCCCNC(=O)Cn1cnc2c(NCc3ccccc3)ncnc21	14.9%	8.9%	.	4.9%	2.1%	.
Cc1cccc(C(=O)NNC(=O)C(=O)NC(C)(C)C)c1	-20.8%	5.8%	12.6µM*	-5.4%	?	-2.3%
COc1ccc(OC)c(NC(=O)CN(C)S(=O)(=O)c2ccc(Cl)cc2)c1	-3.0%	-12.2%	36.7%	-8.5%	-29.9%	?
Cc1cc(C(=O)Cn2c(=O)c3c(ncn3CCC(C)C)n(Cc3ccccc3)c2=O)c(C)n1C	-12.2%	.	.	.	.	.
CCN(Cc1ccccc1)C(=O)Cn1c(=O)oc2cc(S(=O)(=O)N3CCCCCC3)ccc21	?	.	.	16.4µM*	14.6µM*	.
COc1ccccc1C1CCN(c2cc(O)ccc2[N+](=O)[O-])CC1	?	11.6µM*	19.1%	-21.2%	?	-6.4%
O=[N+]([O-])C1C(c2ccccc2)C12c1ccccc1-c1ccccc12 (centres undefined)	.	.	.	1.03µM*	1.03µM*	.
CS(=O)(=O)N1CCc2cc(C(=O)Nc3ccc(Cl)c(C(F)(F)F)c3)ccc21	-16.1%	.	.	18.4µM*	8.2µM*	.
